# Rows were chosen to be rich in hits. Some 12% of all compounds tested hit in one or more screens of this group.
# ALDH1A1 block: inhibitors of human aldehyde dehydrogenase 1A1; Purified ALDH1A1, NADH fluorescence, propionaldehyde substrate; Potency, µM (top dose mostly 75.3 µM), inactives show top-dose activity, negative = inhibition, most hits filed as inhibitors; 7.3% of 220,000 active; P00352; active = well fitted inhibition curve with a large enough effect, not every such curve was filed as active; inconclusive = small, poorly fitted or top-dose-only effect, or another doubt; inactive = no such curve, though single readings can be large or run the other way;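 note: plate controls were no enzyme wells and a reference inhibitor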
# RORgamma inh: blocks mouse ROR gamma transcriptional activity; P51450; 5.4% of 310,000 active; Potency, µM (series often up to 53.6 µM), for the others: at the highest dose activity change, negative = inhibition, most hits filed as inhibitors; Drosophila S2 Gal4-RORgamma UAS-luciferase reporter, 20 h; note: nearly all actives have a fitted effect of over 60% in size
# Target sequence (P51450 whole entry, looked up, the tested form may be a part): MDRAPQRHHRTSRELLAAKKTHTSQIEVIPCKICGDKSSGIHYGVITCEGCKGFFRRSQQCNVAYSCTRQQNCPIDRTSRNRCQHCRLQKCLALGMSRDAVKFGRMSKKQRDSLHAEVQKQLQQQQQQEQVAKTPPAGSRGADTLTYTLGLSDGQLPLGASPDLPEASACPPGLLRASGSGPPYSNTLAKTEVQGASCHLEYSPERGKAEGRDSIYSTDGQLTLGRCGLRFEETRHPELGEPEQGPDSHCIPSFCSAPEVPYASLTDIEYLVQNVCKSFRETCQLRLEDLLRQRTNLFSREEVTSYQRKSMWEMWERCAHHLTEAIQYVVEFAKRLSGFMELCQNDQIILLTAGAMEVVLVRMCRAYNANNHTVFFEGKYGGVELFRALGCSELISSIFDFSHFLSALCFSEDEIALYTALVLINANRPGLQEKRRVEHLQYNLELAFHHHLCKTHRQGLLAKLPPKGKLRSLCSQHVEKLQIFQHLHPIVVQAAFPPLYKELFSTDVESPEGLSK
#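 Read-out: Photinus luciferase luminescence; inhibitors lower reporter signal. Insect Schneider cells with Gal4-ROR gamma fusion under metallothionein promoter, UAS reporter; 700 uM final copper sulfate induction, 20 hr, ambient temperature.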
# PLK1 PBD inh: inhibitors of human PLK1 polo-box domain binding | P53350 | Plk1 PBD binding of FITC phosphopeptide, fluorescence polarization | Potency, µM, for the others: max response, negative = inhibition, usual class: inhibitors | 2.8% of 360,000 active | AID 720504; note: series mostly up to about 57 µM; nearly all actives have a fitted effect of over 65% in size
# VP16 counter: inhibits Gal4-VP16 luciferase reporter, ROR gamma counter-screen; Potency, µM (doses to about 53.6 µM), without a hit: at the top dose activity, negative = inhibition, actives largely listed as inhibitors; Drosophila S2 Gal4-VP16 UAS-luciferase, luminescence, 20 h; 3.5% of 310,000 active;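 note: Gal4-VP16 expression switched on by copper sulfate through the metallothionein promoter; nearly all actives have a fitted effect of over 50% in size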
# Sfp inh: inhibitors of Bacillus subtilis Sfp phosphopantetheinyl transferase; Q9F4F7; Biochemical Sfp PPTase activity, qHTS; Potency, µM, for the others: largest response in the series, negative = inhibition, usual class: inhibitors; 3.5% of 310,000 active; AID 1490;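 note: the enzyme is Sfp with the accession as filed and its product quenches rhodamine fluorescence; 0% = enzyme reaction without inhibitor and -100% = no enzyme wells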
#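 Fluorescence-quenching assay: 15 nM Sfp-PPTase preincubated 15 min at room temperature with compound, then 5 uM rhodamine-CoA and 12.5 uM BHQ-2-labelled YbbR peptide added. Fluorescence (ex 525/em 598 nm) read at start and after 30 min; difference gives rate.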
# Active calls of the source: *; ? = inconclusive; . = no result shown; [ ] = another dose, or the depositor's remark. Unless noted, calls come from the whole dose curve; as a rule, active = well fitted curve in the direction sought with a large enough effect; inconclusive = small, poorly fitted or top-dose-only effect, or another doubt; inactive = no such curve, though single readings can be large; an effect the other way counts as inactive or inconclusive. Unless noted, % is set by controls: 0 for no effect and ±100 for the full control effect; potency is the fitted concentration of half-maximal effect.
SMILES,ALDH1A1 block,RORgamma inh,PLK1 PBD inh,VP16 counter,Sfp inh
CCN(c1ccccc1)c1nc(C#N)nc(N(CC)c2ccccc2)n1,.,-5.0%,21.2µM*,-3.4%,-6.2%
CCC1(CC)Cc2ccccc2-c2nc(NN)[nH]c(=O)c21,?,10µM*,-8.0%,15.8µM*,?
CN(CC(=O)Nc1ccccc1C(F)(F)F)C(=O)COc1ncnc2ccccc12,6.2%,9.6%,0.5%,2.5%,15.8%
COc1cccc(CNC(=O)CCCn2c(=S)[nH]c3cc4c(cc3c2=O)OCO4)c1,.,-30.9%,0.3%,-0.9%,-4.1%
C/C(=N\Nc1ccccn1)c1ccc(C(C)C)cc1,2.8%,3.98µM*,-8.4%,11.2µM*,-17.4%
CC1=C(C(=O)OC2CCCC2)C(c2ccc(C)o2)C2=C(CC(c3cccs3)CC2=O)N1 (stereo not given),14.1µM*,-21.6%,-7.4%,-0.2%,?
O=C(CNC(=O)c1ccc(Br)cc1)c1ccc(Br)cc1,.,39.9%,-4.8%,-0.3%,1.5%
CCN(CC)C(=O)CSc1nc2c(c(-c3cccnc3)c1C#N)CCCC2,-7.5%,-8.2%,0.2%,-12.8%,11.5%
COc1ccc(CNC(=O)Cn2nc([N+](=O)[O-])c(Br)c2C)cc1,.,4.0%,-10.1%,13.8%,-6.5%
CCn1c(O)c(C=Nc2ccccc2)sc1=S,?,18.4%,-2.2%,?,56.2µM*
CCc1ccccc1NC(=S)N1CCCCCC1,.,14.1µM*,-8.3%,?,13.2%
Cc1oc(-c2cccc(Cl)c2)nc1CS(=O)(=O)CC(=O)NC1CC1,.,-17.7%,-19.6%,3.4%,10.1%
N#C/C(C(N)=O)=C1/SC=C(c2ccccc2)N1c1ccccc1,.,-3.4%,-15.6%,-7.7%,13.3%
CC(=O)c1ccc(S(=O)(=O)NCC(=O)N2CCN(C/C=C/c3ccccc3)CC2)cc1,.,.,26.7µM*,.,.
CSCCNC(=O)C1(C)CCN1C(=O)c1cc(C)n(C)n1 (stereo not given),.,.,3.9%,.,.
CC(C)Cn1c(/C=N/Nc2nc3ccccc3[nH]2)nc2ccccc21,-3.9%,1.78µM*,-12.4%,1.12µM*,-10.9%
CNc1ccc(Br)cc(C(=O)/C=C/c2cccc(OC)c2OC)c1=O,15.8µM*,?,-8.0%,?,12.6µM*
COc1ccccc1N1Cc2ccccc2C1,8.91µM*,10.3%,?,-8.6%,?
O=C(COc1cccc(C(F)(F)F)c1)Nc1cccc(S(=O)(=O)NC2=NCCCCC2)c1,.,.,-3.0%,.,.
CC(C)C(c1nnnn1Cc1ccccc1)N1CCc2ccccc2C1 (stereo not given),10µM*,-6.4%,-13.5%,-2.0%,3.4%
Cc1cc(S(=O)(=O)N(Cc2ccccc2Cl)c2ccc3c(c2)CCC3)ccc1-n1cnnn1,5.01µM*,-29.8%,0.7%,1.8%,-2.2%
COc1ccc(OC2C=CC(C#Cc3ccc(F)cc3F)OC2CO)cc1 (stereo not given),-6.7%[13.5 µM],27.5%[10 µM],.,-6.5%[10 µM],-0.4%
CC(C)[C@@H](CC(=O)N[C@@H]1CCNC[C@H]1C(=O)N[C@H](CC(=O)N[C@@H](CCC(=O)O)CC(=O)O)Cc1c[nH]c2ccccc12)NC(=O)C[C@H](Cc1c[nH]c2ccccc12)NC(=O)[C@@H]1CCCC[C@H]1N,-7.6%,-9.9%,.,-0.6%,-5.5%
COc1cc(/C=N/Nc2nc3ccccc3[nH]2)cc(OC)c1O,0.6%,?,-12.6%,?,14.1µM*
CN1CCN(C(=S)c2cn(CCOc3ccccc3)c3ccccc23)CC1,?,11.2µM*,-3.6%,?,-8.1%
SMILES,ALDH1A1 block,RORgamma inh,PLK1 PBD inh,VP16 counter,Sfp inh
CCOC(=O)c1c(NCC2CCCO2)c2ccccc2[nH]c1=O (stereo not given),15.8µM*,26.6%,0.1%,-14.2%,0.7%
C=CCn1c(O)c(N=NC(=S)Nc2ccccc2C)c2cc(S(=O)(=O)N3CCOCC3)ccc21,10µM*,0.501µM*,-13.7%,2µM*,1.0%
COC(=O)[C@@H](NCc1ccc(B(O)O)cc1)C(C)C,.,.,-16.3%,.,.
CCN(CC)S(=O)(=O)c1cccc(NC(=O)CCNC(=O)NC23CC4CC(CC(C4)C2)C3)c1,.,.,-3.7%,.,.
Cc1ccc(C(=O)c2nocc2C(=O)c2cccs2)cc1,3.16µM*,?,-10.6%,?,20.8%
COc1cc(/C=N/n2c(C3CCCCC3)n[nH]c2=S)cc(OC)c1O,.,-31.3%,-25.9%,-4.2%,-7.0%
CCn1nc([N+](=O)[O-])c(C(C#N)c2nc3ccccc3n2C)c(Cl)c1=O (stereo not given),10.7%,-18.7%,?,1.8%,-1.1%
CC(=O)N1CCN(c2ccc(NCc3cccs3)cc2)CC1,?,20.3%,?,27.4%,22.4µM*
COc1ccc(/C(C)=N/NC(=S)NCCc2ccccc2)c(O)c1,.,5.01µM*,2.2%,7.08µM*,2.1%
Cc1ccc2[nH]c(C(=O)N3CCN(C(c4ccccc4)c4ccccc4)CC3)cc2c1,.,19.3%,-1.5%,0.6%,-0.8%
Clc1cccc(-c2csc(Nc3cccnc3)n2)c1,-3.2%,2.5%,-1.4%,7.8%,56.2µM*
Cc1ccc(-n2c(NN)nc3ccccc3c2=O)c(C)c1,-4.7%,?,-2.8%,20µM*,-11.0%
CCCCN(CCCC)S(=O)(=O)c1ccc(C(=O)Nc2nnc(COC)o2)cc1,15.2%,0.447µM*,-6.4%,1µM*,27.4%
CCOc1ccccc1CN1CCNC(=O)C1CC(=O)NCCCn1cccn1 (stereo not given),.,-11.8%,-4.6%,-7.1%,4.0%
CCCCCCCCCCC[N+](C)(C)CC/C=C1/c2ccccc2Sc2ccc(Cl)cc21,.,17.2%,?,-6.6%,39.8µM*
O=C(Nc1nccs1)c1cn(-c2ccccc2)nc1-c1ccccc1,?,7.08µM*,-5.4%,?,10.8%
C=CCC(C)(O)c1ccc(OC)cc1 (stereo not given),-0.9%,30.8%,.,-11.1%,-4.5%
O=C1SC(SCc2ccccc2Cl)=N/C1=C\c1ccc(C(=O)O)cc1,?,35.2%,16.8µM*,-2.9%,-48.6%
O=C(NCc1c(Cl)cccc1Cl)c1[nH]c(C(F)(F)F)nc1-c1ccccc1,.,.,1.6%,.,.
COc1ccc(OC)c(NC(=S)Nc2ccccc2)c1,.,?,-19.0%,20µM*,10.3%
C/C(CCC(=O)OC[C@@H]1O[C@H](C#Cc2ccccc2)C=C[C@@H]1Oc1ccc(C)cc1)=N/O[C@@H](C)c1cn([C@H]2COC[C@H]2O)nn1,-4.4%[13.5 µM],0.9%[10 µM],.,1.5%[10 µM],9.4%
O=C(CSc1ccc(Cl)cc1)NC(=O)c1ccccc1,.,.,11.9µM*,.,.
Cc1c(C(=O)NC(=S)Nc2ccc(NC(=O)c3cccs3)cc2)oc2ccccc12,1.26µM*,?,-5.6%,?,8.91µM*
COCCCNC(=O)/C(C#N)=C/c1ccc(F)cc1,?,-22.9%,-15.7%,5.2%,-10.5%
O=C(NN1C(=O)/C(=C/C=C/c2ccco2)SC1=S)c1ccccc1O,.,-1.7%,6.7µM*,3.1%,56.2µM*
O=C(Nc1nncs1)C1COc2ccccc2O1 (stereo not given),2.8%,42.6%,-14.4%,10.9%,11.2%

# High-throughput results (PubChem BioAssay)
